Data as given in PubChem BioAssay (NCATS).
Results filed as inconclusive are left out. Active and inactive are the calls of the source. Calls come from the whole dose curve; as a rule, active = well fitted cell-killing curve with a large enough effect; inconclusive = small, poorly fitted or top-dose-only effect, or effect the other way; inactive = no such curve, though single readings can be large or run the other way.

Assay: Quantitative High-Throughput drug screen in 47 multiple myeloma cell lines against the NCATS MIPE library collection: KMS27_JCRB cell viability assay (AID 1918970); note: nearly all actives have a fitted effect of over 30% in size
Conditions: KMS27 myeloma cells, CellTiter-Glo ATP viability, 48 h; series mostly up to 45.8 µM
Summary of the method: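 ATP-based viability (CellTiter-Glo luminescence) is measured in cells treated 48 h with approved and investigational drugs at 37 °C. Controls are DMSO-only wells for full viability and media-only wells for none.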
Potency is the fitted concentration of half-maximal effect.

Row | SMILES | Potency
1 | CCC1=C[C@@H]2CN(C1)Cc1c([nH]c3ccccc13)[C@@](C(=O)OC)(c1cc3c(cc1OC)N(C)[C@@H]1[C@@](O)(C(=O)OC)[C@H](OC(C)=O)[C@]4(CC)C=CCN5CC[C@]31[C@@H]54)C2 | 0.0047 µM (active)
2 | c1ccc2c(CCNc3ccc(Nc4ccncc4)cc3)c[nH]c2c1 | 4.18 µM (active)
3 | CC(C)(O)CCc1ccc(OCc2cc(-c3cccc(OC(F)F)c3)c3ncccc3c2)cc1 | inactive
4 | Nc1ccc(S(=O)(=O)Nc2ncccn2)cc1 | inactive
5 | CN(C)CC(C)(C)CNc1nn2c(-c3ccccc3)nnc2cc1C1CCC1 | 1.18 µM (active)
6 | C1Cc2[nH]nc(-c3nn[nH]n3)c2C1 | inactive
7 | CC(C)c1cc(-c2n[nH]c(=O)n2-c2ccc3c(ccn3C)c2)c(O)cc1O | 0.0264 µM (active)
8 | COc1ccc(-n2nc(C(N)=O)c3c2C(=O)N(c2ccc(N4CCCCC4=O)cc2)CC3)cc1 | inactive
9 | C=C1C(=CC=C2CCCC3(C)[C@@H]([C@H](C)C=CC=CC(O)(CC)CC)CC[C@@H]23)C[C@@H](O)C[C@@H]1O (some centres not stated) | 29.6 µM (active)
10 | CCC(=C(c1ccccc1)c1ccc(OCCN(C)C)cc1)c1ccccc1 | 20.9 µM (active)
11 | CCCCCN(CCC12CC3CC(CC(C3)C1)C2)C(=O)NCCCc1ccncc1 | 4.18 µM (active)
12 | O=C(O)c1ccc2cc(-c3ccc(O)c(C45CC6CC(CC(C6)C4)C5)c3)ccc2c1 | 0.187 µM (active)

Assay: Quantitative High-Throughput drug screen in 47 multiple myeloma cell lines against the NCATS MIPE library collection: KMS12BM_JCRB cell viability assay (AID 1918971); note: nearly all actives have a fitted effect of over 35% in size
Conditions: KMS12BM myeloma viability, CellTiter-Glo ATP, 48 h; series mostly up to 45.8 µM
Summary of the method: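 CellTiter-Glo luminescence (ATP) after 48 h compound exposure, 37C/5% CO2; 500 cells/well; MIPE 4.0 approved/investigational drugs pinned in; DMSO = 100%, media only = 0% viability.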

Row | SMILES | Potency
13 | CCC1=C[C@@H]2CN(C1)Cc1c([nH]c3ccccc13)[C@@](C(=O)OC)(c1cc3c(cc1OC)N(C)[C@@H]1[C@@](O)(C(=O)OC)[C@H](OC(C)=O)[C@]4(CC)C=CCN5CC[C@]31[C@@H]54)C2 | 0.0264 µM (active)
14 | CN[C@H]1CCc2cc(OC)c(OC)c(OC)c2-c2ccc(OC)c(=O)cc21 | 0.0017 µM (active)
15 | c1ccc2c(CCNc3ccc(Nc4ccncc4)cc3)c[nH]c2c1 | 13.2 µM (active)
16 | O=c1c2ccccc2nc2n1CCc1c-2[nH]c2ccccc12 | inactive
17 | Nc1ccn([C@@H]2CS[C@H](CO)O2)c(=O)n1 | inactive
18 | N#Cc1c(O)c2c(-c3ccc(-c4ccccc4O)cc3)csc2[nH]c1=O | 5.26 µM (active)
19 | Nc1ccc(S(=O)(=O)Nc2ncccn2)cc1 | inactive
20 | Nc1nc(-c2nn(Cc3ccccc3F)c3ncccc23)nc(N)c1N1CCOCC1 | inactive
21 | O=C(O)CO.[NH2-].[NH2-].[Pt+2] | inactive
22 | C1Cc2[nH]nc(-c3nn[nH]n3)c2C1 | inactive
23 | CC(C)c1cc(-c2n[nH]c(=O)n2-c2ccc3c(ccn3C)c2)c(O)cc1O | 0.0372 µM (active)
24 | COc1ccc(-n2nc(C(N)=O)c3c2C(=O)N(c2ccc(N4CCCCC4=O)cc2)CC3)cc1 | inactive
25 | COc1c(N2C[C@@H]3CCCN[C@H]3C2)c(F)cc2c(=O)c(C(=O)O)cn(C3CC3)c12 | 14.8 µM (active)
26 | C=C1C(=CC=C2CCCC3(C)[C@@H]([C@H](C)C=CC=CC(O)(CC)CC)CC[C@@H]23)C[C@@H](O)C[C@@H]1O (some centres not stated) | 20.9 µM (active)
27 | CCC(=C(c1ccccc1)c1ccc(OCCN(C)C)cc1)c1ccccc1 | 26.4 µM (active)
28 | C[C@@H](Oc1cc(-n2cnc3ccc(CN4CCN(C)CC4)cc32)sc1C(N)=O)c1ccccc1C(F)(F)F | 0.0469 µM (active)
29 | Cc1ccc(S(=O)(=O)Nc2cc(Cl)ccc2C(=O)Nc2nc(-c3ccccc3)cs2)cc1 | 16.6 µM (active)
30 | COc1ccc2c(OCc3nnc4ccc(-c5ccccc5)nn34)ccnc2c1 | inactive
31 | CCCCCN(CCC12CC3CC(CC(C3)C1)C2)C(=O)NCCCc1ccncc1 | 26.4 µM (active)
32 | Cc1ccc2nc(NC(=O)CSc3nc4c(c(=O)n3-c3ccccc3)SCC4)sc2c1 | 9.35 µM (active)
33 | Cc1cc(N2CCOCC2)cc2[nH]c(-c3c(NC[C@@H](O)c4cccc(Cl)c4)cc[nH]c3=O)nc12 | 16.6 µM (active)
34 | O=C(O)Cn1nnc(-c2cc(N3CCC(Oc4cc(F)ccc4Br)CC3)no2)n1 | inactive
35 | O=C(O)c1ccc2cc(-c3ccc(O)c(C45CC6CC(CC(C6)C4)C5)c3)ccc2c1 | 4.69 µM (active)
36 | CCOC(=O)C1=C(C)NC2=C(C(=O)CC(C)(C)C2)C1c1ccc(-c2ccccc2)cc1 (configuration not stated) | 23.5 µM (active)
37 | COc1cccc(Nc2c(C(N)=O)cnc3c(C)cc(S(=O)(=O)c4cccc(C(=O)N(C)C)c4)cc23)c1 | inactive
